The results in this text go back to PubChem BioAssay.

A number with no mark means an inactive call.

The nature of the test: growth of efflux-deficient E. coli DRC39 – strain DRC39, OD650, 48 h, E. coli filamentation inducers, primary screen (AID 1179).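 Note: screen aims at cell division blockers that make cells filament.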 The following applies: E. coli DRC39 delta-acrAB growth, higher = more signal, called active from +8 up or from −8 down.
As for `C=CCC(OC(C)=O)[C@@H]1[C@@H](N(Cc2ccc(-c3cccc(C(F)(F)F)c3)o2)C(=O)Cc2ccc(OC)cc2)c2cc(OCCCO)ccc2N1C(=O)Cc1ccc2ccccc2c1` (some centres undefined), the z-score was 0.279.
Regarding `COCCOC(=O)N1C(=O)[C@@]2(c3cc(C#CCNC(N)=O)ccc31)[C@H](c1ccc(O)cc1)N1[C@H](c3ccccc3)[C@H](c3ccccc3)OC(=O)[C@H]1[C@@H]2C(N)=O`, the z-score is 1.28.
Regarding `C=CC1c2cc(O)c(OC)cc2CCN1Cc1ccc([N+](=O)[O-])o1` (centres undefined), the z-score is -0.217.
As for `CC(=O)n1cc(C(O)C2C=CC3C(=O)N(c4ccccc4)C(=O)C3N2Nc2ccc(C(C)C)cc2)c2ccccc21` (centres undefined), the figure is -0.0683; as for `CO[C@H]1O[C@H](CO)[C@@H](OC(=O)c2ccc(Br)cc2)[C@@H]2OC(=O)[C@H](Cc3ccccc3)C/C=C/C[C@@H](Cc3ccccc3)C(=O)O[C@@H]12`, 2.16.
Take `CN(C)CCCC[C@@H]1NC(=O)[C@@H]2C[C@H](C(=O)O)[C@H](c3cccc(OCCO)c3)N2C1=O`: the z-score was 0.494.
For `CCCCCCCCCCC(O)C1C=CC2C(=O)N(c3ccccc3)C(=O)C2N1Nc1ccccc1F` (centres undefined), the z-score is 0.555.
Regarding `C=CCOC(=O)[C@H]1[C@@H]2C(=O)O[C@@H](c3ccccc3)[C@@H](c3ccccc3)N2[C@@H](c2ccc(OCCOC(=O)[C@H]3C[C@H]4C(=O)N[C@@H](CCCCNC(C)=O)C(=O)N4[C@H]3c3cccc(OCCO)c3)cc2)[C@]12C(=O)Nc1ccc(I)cc12`, the z-score was -1.2.
To `Cc1ccc(F)cc1S(=O)(=O)N[C@@H]1CCN(Cc2cccc3[nH]ccc23)C1` belongs -1.32.
In the case of `CC(C)C(=C=CC[C@@H](O)c1cccc(OCCO)c1)C[C@@H](O)c1ccccn1`, the z-score is -0.158.
Take `[N-]=[N+]=NCc1ccccc1[C@H]1OC(c2ccc(OCCCO)cc2)=N[C@@]1(Cc1ccccc1)C(=O)NCCN1CCOCC1`: the z-score is 0.763.
`C=CC[C@H](OC(=O)Nc1ccc(SC)cc1)c1ccc(OCCO)cc1`: the z-score was -0.254.
Consider `CN(C)C(=O)[C@@]1(Cc2ccccc2)COC(c2ccc(OCCCO)cc2)=N1`, for which the z-score is 1.19.
`NC(=O)[C@H]1[C@@H]2C(=O)O[C@@H](c3ccccc3)[C@@H](c3ccccc3)N2[C@@H](c2ccc(O)cc2)[C@]12C(=O)Nc1ccc(C#CC3=CCCCC3)cc12`: the z-score is -0.51.
